Measurements published in PubChem BioAssay (EPA / NIEHS).
The source made the active and inactive calls. How the source made its calls: active means hit-call score of the fitted dose curve at least 0.9, where 1 is the maximum; inactive means score below 0.9.

What follows are compounds tested on Low-density lipoprotein receptor (LDLR), LDLR (gene 3949) (assay: BSK_CASM3C_LDLR: BioMAP Diversity Plus: CASM3C Assay for Low-density lipoprotein receptor (LDLR) Biomarker Activity (AID 2283045;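 further: LDLR protein level on the cell surface quantified by ELISA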)). Details: primary human coronary artery smooth muscle cells; actives raise or lower the signal.

Q: With CC(C)(C)OOC(C)(C)CCC(C)(C)OOC(C)(C)C as the compound, how does the outcome read?
A: Its outcome is “inactive”.

Q: With c1ccc2c(c1)oc1ccccc12 as the compound, how does the outcome read?
A: Its outcome is “inactive”.

Q: Nc1ccc([N+](=O)[O-])cc1 was tested. Which outcome did it give?
A: Its outcome is “inactive”.

Q: For Nc1ccc(Oc2ccc(N)cc2)cc1, which outcome is on record?
A: The outcome was “inactive”.

Q: How did the outcome turn out when COC(=O)c1ccccc1N was run?
A: Its outcome is “inactive”.

Q: For c1ccc2c(c1)-c1cccc3cccc-2c13, which outcome is on record?
A: The outcome was “inactive”.

Q: With O=C(O)C1C2CCC(O2)C1C(=O)O (stereo unspecified) as the compound, how does the outcome read?
A: Its outcome is “inactive”.

Q: With O=P(OCCCl)(OCCCl)OCCCl as the compound, how does the outcome read?
A: The outcome was “inactive”.

Q: CC(C)(OOC(C)(C)c1ccccc1)c1ccccc1 was tested. Which outcome did it give?
A: Its outcome is “inactive”.

Q: With CC(C)N(Cc1ccccc1)C(=O)C(C)(C)C as the compound, how does the outcome read?
A: Its outcome is “inactive”.

Q: CS(=O)(=O)NC(=O)c1cc(Oc2ccc(C(F)(F)F)cc2Cl)ccc1[N+](=O)[O-] was tested. Which outcome did it give?
A: The outcome was “inactive”.

Q: For [O-][Cl+]O, which outcome is on record?
A: Its outcome is “inactive”.

Q: How did the outcome turn out when CCN(CC)CCO was run?
A: Its outcome is “inactive”.

Q: How did the outcome turn out when O=C(Oc1ccc(Br)cc1)N1CCN2CCC1CC2 was run?
A: The outcome was “inactive”.

Q: O=[N+]([O-])C(Br)(CO)CO was tested. Which outcome did it give?
A: Its outcome is “inactive”.

Q: Which outcome does the source give for c1ccc(C2CO2)cc1 (stereo unspecified) here?
A: The outcome was “inactive”.

Q: Which outcome does the source give for c1ccc(N=Nc2ccccc2)cc1 here?
A: The outcome was “inactive”.

Q: Which AC50 does the source give for Oc1ccc2ccc3cccc4ccc1c2c34 here?
A: The AC50 was 10.5 µM (active).

Q: Which AC50 does the source give for CCC[CH2][Sn]([Cl])([CH2]CCC)[CH2]CCC here?
A: Its AC50 is 0.226 µM (active).

Q: COP(=S)(OC)SCN1C(=O)c2ccccc2C1=O was tested. Which outcome did it give?
A: The outcome was “inactive”.

Q: For [Cl-].[Cl-].[Hg+2], which AC50 is on record?
A: The AC50 was 34.8 µM (active).

Q: How did the outcome turn out when CCN(CC)N=O was run?
A: The outcome was “inactive”.

Q: Nc1ccc(N=Nc2ccccc2)cc1 was tested. Which outcome did it give?
A: Its outcome is “inactive”.

Q: CCOC(=O)[C@]1(c2ccccc2)Oc2ccccc2[C@@H]1N was tested. Which AC50 did it give?
A: The AC50 was 23.4 µM (active).

Q: For c1ccc(NNc2ccccc2)cc1, which outcome is on record?
A: Its outcome is “inactive”.

Q: Which outcome does the source give for CCCCCOC(=O)c1ccccc1C(=O)OCCCCC here?
A: Its outcome is “inactive”.

Q: With CCCCCCCCOC(=O)c1ccc(C(=O)OCCCCCCCC)c(C(=O)OCCCCCCCC)c1 as the compound, how does the outcome read?
A: Its outcome is “inactive”.

Q: Which outcome does the source give for O=[N+]([O-])c1ccc(Oc2ccc(Cl)cc2Cl)cc1 here?
A: The outcome was “inactive”.

Each compound was assayed on Monocyte Chemoattractant Protein-1 (MCP1), CCL2 (gene 6347) (assay: BSK_CASM3C_MCP1: BioMAP Diversity Plus: CASM3C Assay for Monocyte Chemoattractant Protein-1 (MCP1) Biomarker Activity (AID 2283046;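 further: MCP-1 level quantified by ELISA 24 h after dosing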)). Details: primary human coronary artery smooth muscle cells; actives raise or lower the signal.

Q: How did the outcome turn out when CC(C)(C)OOC(C)(C)CCC(C)(C)OOC(C)(C)C was run?
A: The outcome was “inactive”.

Q: How did the outcome turn out when c1ccc2c(c1)oc1ccccc12 was run?
A: Its outcome is “inactive”.

Q: Nc1ccc([N+](=O)[O-])cc1 was tested. Which outcome did it give?
A: Its outcome is “inactive”.

Q: For Nc1ccc(Oc2ccc(N)cc2)cc1, which outcome is on record?
A: Its outcome is “inactive”.

Q: With COC(=O)c1ccccc1N as the compound, how does the outcome read?
A: The outcome was “inactive”.

Q: With c1ccc2c(c1)-c1cccc3cccc-2c13 as the compound, how does the outcome read?
A: Its outcome is “inactive”.

Q: O=C(O)C1C2CCC(O2)C1C(=O)O (stereo unspecified) was tested. Which AC50 did it give?
A: Its AC50 is 21.8 µM (active).

Q: How did the outcome turn out when O=P(OCCCl)(OCCCl)OCCCl was run?
A: The outcome was “inactive”.

Q: With CC(C)(OOC(C)(C)c1ccccc1)c1ccccc1 as the compound, how does the outcome read?
A: The outcome was “inactive”.

Q: For CC(C)N(Cc1ccccc1)C(=O)C(C)(C)C, which outcome is on record?
A: The outcome was “inactive”.

Q: For CS(=O)(=O)NC(=O)c1cc(Oc2ccc(C(F)(F)F)cc2Cl)ccc1[N+](=O)[O-], which outcome is on record?
A: The outcome was “inactive”.

Q: For [O-][Cl+]O, which outcome is on record?
A: Its outcome is “inactive”.

Q: CCN(CC)CCO was tested. Which outcome did it give?
A: The outcome was “inactive”.

Q: Which outcome does the source give for O=C(Oc1ccc(Br)cc1)N1CCN2CCC1CC2 here?
A: The outcome was “inactive”.

Q: For O=[N+]([O-])C(Br)(CO)CO, which AC50 is on record?
A: The AC50 was 28.1 µM (active).

Q: Which outcome does the source give for c1ccc(C2CO2)cc1 (stereo unspecified) here?
A: Its outcome is “inactive”.

Q: Which outcome does the source give for c1ccc(N=Nc2ccccc2)cc1 here?
A: Its outcome is “inactive”.

Q: Oc1ccc2ccc3cccc4ccc1c2c34 was tested. Which outcome did it give?
A: The outcome was “inactive”.

Q: Which AC50 does the source give for CCC[CH2][Sn]([Cl])([CH2]CCC)[CH2]CCC here?
A: Its AC50 is 0.383 µM (active).

Q: How did the outcome turn out when COP(=S)(OC)SCN1C(=O)c2ccccc2C1=O was run?
A: Its outcome is “inactive”.

Q: With [Cl-].[Cl-].[Hg+2] as the compound, how does the AC50 read?
A: Its AC50 is 33.5 µM (active).

Q: With CCN(CC)N=O as the compound, how does the outcome read?
A: Its outcome is “inactive”.

Q: For Nc1ccc(N=Nc2ccccc2)cc1, which outcome is on record?
A: The outcome was “inactive”.

Q: For CCOC(=O)[C@]1(c2ccccc2)Oc2ccccc2[C@@H]1N, which outcome is on record?
A: Its outcome is “inactive”.

Q: c1ccc(NNc2ccccc2)cc1 was tested. Which outcome did it give?
A: The outcome was “inactive”.

Q: Which outcome does the source give for CCCCCOC(=O)c1ccccc1C(=O)OCCCCC here?
A: The outcome was “inactive”.

Q: CCCCCCCCOC(=O)c1ccc(C(=O)OCCCCCCCC)c(C(=O)OCCCCCCCC)c1 was tested. Which outcome did it give?
A: Its outcome is “inactive”.

Q: With O=[N+]([O-])c1ccc(Oc2ccc(Cl)cc2Cl)cc1 as the compound, how does the outcome read?
A: Its outcome is “inactive”.
